Results reported in the supplement of paper PMC6609913.
Where a name gives a salt, the structure may show the parent alone. ± gives the standard deviation of the averaged measurements. In all, about 1,300 compounds were measured (“normalised cell viability”: median about 1, lowest 2% from about 0.14 on). Shown is part of a subset that was picked to be rich in the lowest values.

Tested on: V-C8 (BRCA2-deficient hamster cells)
Experiment: normalised cell viability (fraction of plate median); higher = more viable cells (less toxic)
Settings: 5 µM
Method in brief: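 Hamster V-C8 cells lacking BRCA2 and V-C8 cells with BRCA2 restored were seeded in 96-well plates. Library drugs (10 mM DMSO stocks) were added 24 h later at 5 μM in 100 μl medium, next to DMSO control wells, for 3 days (screen 1) or 6 days (screen 2). Cell viability was read by resazurin assay, median-plate normalised (modified robust per cent of sample), and triplicate wells were averaged.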

Structure (SMILES): CN1C[C@H](CNC(=O)OCc2ccccc2)C[C@@H]2c3cccc4c3c(cn4C)C[C@H]21 [Metergoline]
- normalised cell viability (treatment time: 3 days): 0.1447 ± 0.00066
- normalised cell viability (treatment time: 6 days): 0.133 ± 0.017

Structure (SMILES): C[C@]12Cc3c[nH]nc3C[C@@H]1CC[C@@H]1[C@@H]2CC[C@@]2(C)[C@H]1CC[C@]2(C)O [Stanozolol]
- normalised cell viability (treatment time: 3 days): 1.07 ± 0.064
- normalised cell viability (treatment time: 6 days): 1.06 ± 0.036

Structure (SMILES): NCC(O)c1ccc(O)cc1 (racemic) [(+,-)-Octopamine hydrochloride]
- normalised cell viability (treatment time: 3 days): 1.02 ± 0.083
- normalised cell viability (treatment time: 6 days): 1.1 ± 0.083

Structure (SMILES): C[N+]1(C)CCCC(OC(=O)C(O)(c2ccccc2)c2ccccc2)C1 (stereo not given) [Mepenzolate bromide]
- normalised cell viability (treatment time: 3 days): 0.974 ± 0.054
- normalised cell viability (treatment time: 6 days): 1.08 ± 0.059

Structure (SMILES): C=C1[C@@H]2CC[C@H]3[C@]4(C)C[C@H](O[C@@H]5O[C@H](CO)[C@@H](OS(=O)(=O)O)[C@H](OS(=O)(=O)O)[C@H]5OC(=O)CC(C)C)C[C@@H](C(=O)O)[C@H]4CC[C@]3(C2)[C@@H]1O [Atractyloside potassium salt]
- normalised cell viability (treatment time: 3 days): 1.05 ± 0.051
- normalised cell viability (treatment time: 6 days): 1.09 ± 0.079

Structure (SMILES): COc1cc([C@@H]2c3cc4c(cc3[C@H](O)[C@H]3COC(=O)[C@H]23)OCO4)cc(OC)c1OC [Podophyllotoxin]
- normalised cell viability (treatment time: 3 days): 0.126 ± 0.01
- normalised cell viability (treatment time: 6 days): 0.143 ± 0.0037

Structure (SMILES): C[N+]1([O-])[C@@H]2C[C@@H](OC(=O)[C@H](CO)c3ccccc3)C[C@H]1[C@@H]1O[C@@H]12 (stereo not given in full) [Scopolamin-N-oxide hydrobromide]
- normalised cell viability (treatment time: 3 days): 0.997 ± 0.074
- normalised cell viability (treatment time: 6 days): 0.945 ± 0.092

Structure (SMILES): C[C@@H]1O[C@@H](O[C@@H]2C=C3CC[C@@H]4[C@H](CC[C@]5(C)[C@@H](c6ccc(=O)oc6)CC[C@]45O)[C@@]3(C)CC2)[C@H](O)[C@H](O)[C@H]1O [Proscillaridin A]
- normalised cell viability (treatment time: 3 days): 0.945 ± 0.013
- normalised cell viability (treatment time: 6 days): 0.908 ± 0.11

Structure (SMILES): S=C(NC1CCCCC1)N1CCC(c2cnc[nH]2)CC1 [Thioperamide maleate]
- normalised cell viability (treatment time: 3 days): 1 ± 0.018
- normalised cell viability (treatment time: 6 days): 1.02 ± 0.014

Structure (SMILES): COc1ccc(CCN2CCC(Nc3nc4ccccc4n3Cc3ccc(F)cc3)CC2)cc1 [Astemizole]
- normalised cell viability (treatment time: 3 days): 0.13 ± 0.0054
- normalised cell viability (treatment time: 6 days): 0.099 ± 0.003

Structure (SMILES): C[C@H](N)[C@H](O)c1ccc(O)c(O)c1 [Levonordefrin]
- normalised cell viability (treatment time: 3 days): 1.05 ± 0.05
- normalised cell viability (treatment time: 6 days): 1.02 ± 0.028

Structure (SMILES): CCN[C@@H](C)Cc1cccc(C(F)(F)F)c1 [Dexfenfluramine hydrochloride]
- normalised cell viability (treatment time: 3 days): 0.908 ± 0.092
- normalised cell viability (treatment time: 6 days): 1.02 ± 0.074

Structure (SMILES): CCCCCC[C@H]1C(=O)O[C@H](C)[C@H](NC(=O)c2cccc(NC=O)c2O)C(=O)O[C@@H](C)[C@@H]1OC(=O)CC(C)C [Antimycin A]
- normalised cell viability (treatment time: 3 days): 0.152 ± 0.0026
- normalised cell viability (treatment time: 6 days): 0.12 ± 0.011

Structure (SMILES): C[N+]1(C)[C@@H]2CC[C@H]1C[C@@H](OC(=O)C(CO)c1ccccc1)C2 (stereo not given in full) [Methylatropine nitrate]
- normalised cell viability (treatment time: 3 days): 1.11 ± 0.021
- normalised cell viability (treatment time: 6 days): 1.15 ± 0.091

Structure (SMILES): Fc1ccc(C(OCCN2CCN(CCCc3ccccc3)CC2)c2ccc(F)cc2)cc1
- normalised cell viability (treatment time: 3 days): 0.159 ± 0.0052
- normalised cell viability (treatment time: 6 days): 0.182 ± 0.012

Structure (SMILES): C=CCC1(CC(C)C)C(=O)NC(=O)NC1=O [Butalbital]
- normalised cell viability (treatment time: 3 days): 1.1 ± 0.031
- normalised cell viability (treatment time: 6 days): 1.079 ± 0.0048

Structure (SMILES): C[C@]12CCC(=O)C=C1CC[C@@H]1[C@@H]2C(=O)C[C@]2(C)C(=O)CC[C@@H]12 [Adrenosterone]
- normalised cell viability (treatment time: 3 days): 1.19 ± 0.085
- normalised cell viability (treatment time: 6 days): 1.11 ± 0.017

Structure (SMILES): C[CH2][Hg][S]c1ccccc1C(=O)[O-].[Na+] [Thimerosal]
- normalised cell viability (treatment time: 3 days): 0.0995 ± 0.0026
- normalised cell viability (treatment time: 6 days): 0.126 ± 0.0061

Structure (SMILES): CN1CCN(C(=O)OC2c3nccnc3C(=O)N2c2ccc(Cl)cn2)CC1 (stereo not given) [Zopiclone]
- normalised cell viability (treatment time: 3 days): 1.11 ± 0.05
- normalised cell viability (treatment time: 6 days): 1.04 ± 0.061

Structure (SMILES): C[C@]12C[C@H]3S[C@H]3C[C@@H]1CC[C@@H]1[C@@H]2CC[C@]2(C)[C@@H](O)CC[C@@H]12 [Epitiostanol]
- normalised cell viability (treatment time: 3 days): 1.04 ± 0.012
- normalised cell viability (treatment time: 6 days): 1.033 ± 0.01

Structure (SMILES): C(#CCN1CCCC1)CN1CCCC1 [Tremorine dihydrochloride]
- normalised cell viability (treatment time: 3 days): 1.09 ± 0.065
- normalised cell viability (treatment time: 6 days): 1.08 ± 0.06

Structure (SMILES): CC1OC(OC2/C=C/C=C/C=C/C=C/CC/C=C/C=C/[C@H](C)[C@@H](O)[C@@H](C)[C@H](C)OC(=O)CC(O)CC(O)CC(O)CCC(O)C(O)C[C@]3(O)CC(O)C(C(=O)O)C(C2)O3)C(O)C(N)C1O (stereo not given in full) [Nystatine]
- normalised cell viability (treatment time: 3 days): 1.06 ± 0.055
- normalised cell viability (treatment time: 6 days): 0.905 ± 0.084

Structure (SMILES): C=C(C)[C@@H]1[C@H]2OC(=O)[C@@H]1[C@]1(O)C[C@H]3O[C@]34C(=O)O[C@H]2[C@]14C [Picrotoxinin]
- normalised cell viability (treatment time: 3 days): 1.007 ± 0.0066
- normalised cell viability (treatment time: 6 days): 1.11 ± 0.061

Structure (SMILES): O=C(CCCN1CCC(n2c(=O)[nH]c3ccccc32)CC1)c1ccc(F)cc1 [Benperidol]
- normalised cell viability (treatment time: 3 days): 0.93 ± 0.029
- normalised cell viability (treatment time: 6 days): 0.969 ± 0.083

Structure (SMILES): CN1C[C@H](C(=O)N[C@]2(C)O[C@@]3(O)[C@@H]4CCCN4C(=O)[C@H](Cc4ccccc4)N3C2=O)C[C@@H]2c3cccc4[nH]cc(c34)C[C@H]21 [Dihydroergotamine tartrate]
- normalised cell viability (treatment time: 3 days): 1.06 ± 0.024
- normalised cell viability (treatment time: 6 days): 1.02 ± 0.12

Structure (SMILES): Oc1cc(Cl)ccc1Oc1ccc(Cl)cc1Cl [Triclosan]
- normalised cell viability (treatment time: 3 days): 0.974 ± 0.022
- normalised cell viability (treatment time: 6 days): 1 ± 0.02

Structure (SMILES): CCC(C)C1O[C@]2(C=C[C@@H]1C)C[C@@H]1CC(C/C=C(\C)[C@@H](OC3C[C@H](OC)[C@@H](OC4C[C@H](OC)[C@@H](O)[C@H](C)O4)[C@H](C)O3)[C@@H](C)/C=C/C=C3\COC4[C@H](O)C(C)=CC(C(=O)O1)[C@]34O)O2 (stereo not given in full) [Avermectin B1a]
- normalised cell viability (treatment time: 3 days): 0.486 ± 0.016
- normalised cell viability (treatment time: 6 days): 0.475 ± 0.052

Structure (SMILES): C[N+](C)(C)CCCCCCCCCC[N+](C)(C)C [Decamethonium bromide]
- normalised cell viability (treatment time: 3 days): 1.18 ± 0.34
- normalised cell viability (treatment time: 6 days): 1.019 ± 0.0077

Structure (SMILES): COc1ccc(CN2CCNCC2)c(OC)c1OC [Trimetazidine dihydrochloride]
- normalised cell viability (treatment time: 3 days): 1.05 ± 0.06
- normalised cell viability (treatment time: 6 days): 1.06 ± 0.023

Structure (SMILES): C[C@]12CC[C@@H]3c4ccc(OC(=O)N(CCCl)CCCl)cc4CC[C@H]3[C@@H]1CC[C@@H]2O [Estramustine]
- normalised cell viability (treatment time: 3 days): 0.175 ± 0.019
- normalised cell viability (treatment time: 6 days): 0.213 ± 0.013

Structure (SMILES): CCC1(C)CC(=O)NC(=O)C1 [Bemegride]
- normalised cell viability (treatment time: 3 days): 0.925 ± 0.075
- normalised cell viability (treatment time: 6 days): 1.06 ± 0.055

Structure (SMILES): C[C@@H]1C[C@@H]([C@H](O)CC2CC(=O)NC(=O)C2)C(=O)[C@@H](C)C1 [Cycloheximide]
- normalised cell viability (treatment time: 3 days): 0.132 ± 0.0063
- normalised cell viability (treatment time: 6 days): 0.142 ± 0.0068

Structure (SMILES): CCN(C(C)=O)c1cccc(-c2ccnc3c(C#N)cnn23)c1 [Zaleplon]
- normalised cell viability (treatment time: 3 days): 1.13 ± 0.075
- normalised cell viability (treatment time: 6 days): 0.981 ± 0.063

Structure (SMILES): CO[C@]12C[C@@H](COC(=O)c3cncc(Br)c3)CN(C)[C@@H]1Cc1cn(C)c3cccc2c13 [Nicergoline]
- normalised cell viability (treatment time: 3 days): 0.886 ± 0.074
- normalised cell viability (treatment time: 6 days): 0.994 ± 0.033

Structure (SMILES): CC[C@@]1([C@@H]2O[C@@H]([C@H]3O[C@@](O)(CO)[C@H](C)C[C@@H]3C)C[C@@H]2C)CC[C@H]([C@]2(C)CC[C@]3(C[C@H](O)[C@@H](C)[C@@H]([C@@H](C)[C@@H](OC)[C@H](C)C(=O)O)O3)O2)O1 [Monensin sodium salt]
- normalised cell viability (treatment time: 3 days): 0.156 ± 0.0082
- normalised cell viability (treatment time: 6 days): 0.128 ± 0.0063

Structure (SMILES): CN[C@@H]1[C@@H](O)[C@@H](O[C@@H]2[C@@H](O)[C@H](O[C@H]3O[C@H](CN)CC[C@H]3N)[C@@H](N)C[C@H]2N)OC[C@]1(C)O.CN[C@@H]1[C@@H](O)[C@@H](O[C@@H]2[C@@H](O)[C@H](O[C@H]3O[C@H]([C@@H](C)N)CC[C@H]3N)[C@@H](N)C[C@H]2N)OC[C@]1(C)O.CN[C@@H]1[C@@H](O)[C@@H](O[C@@H]2[C@@H](O)[C@H](O[C@H]3O[C@H]([C@@H](C)NC)CC[C@H]3N)[C@@H](N)C[C@H]2N)OC[C@]1(C)O [Gentamicine sulfate]
- normalised cell viability (treatment time: 3 days): 0.961 ± 0.029
- normalised cell viability (treatment time: 6 days): 0.955 ± 0.039

Structure (SMILES): CC[C@@]1(O)C(=O)OCc2c1cc1n(c2=O)Cc2cc3ccccc3nc2-1 [Camptothecine (S,+)]
- normalised cell viability (treatment time: 3 days): 0.148 ± 0.0039
- normalised cell viability (treatment time: 6 days): 0.109 ± 0.008

Structure (SMILES): NC(=O)OCCCc1ccccc1 [Phenprobamate]
- normalised cell viability (treatment time: 3 days): 1.14 ± 0.049
- normalised cell viability (treatment time: 6 days): 1.08 ± 0.15

Structure (SMILES): C[C@]12CC[C@H]3[C@@H](CCC4=CC(=O)CC[C@@H]43)[C@@H]1CC[C@@H]2O [Nandrolone]
- normalised cell viability (treatment time: 3 days): 0.993 ± 0.11
- normalised cell viability (treatment time: 6 days): 1.02 ± 0.028

Structure (SMILES): CC(C)(C)NCC(O)c1ccccc1Cl (stereo not given) [Tulobuterol]
- normalised cell viability (treatment time: 3 days): 1.07 ± 0.015
- normalised cell viability (treatment time: 6 days): 1.05 ± 0.086
